{"source": "PubChem BioAssay (NCATS)", "note": "Inconclusive results are not listed. Unmarked numbers belong to inactive results. The source made the active and inactive calls. Calls follow the shape of the dose curve; as a rule, active = well fitted curve in the direction sought with a large enough effect; inconclusive = small, poorly fitted or top-dose-only effect, or another doubt; inactive = no such curve, though single readings can be large; an effect the other way counts as inactive or inconclusive. % is scaled to controls: 0 for no effect and ±100 for the full control effect; potency is read from the fitted curve at half-maximal effect."}
{"molecular_target": "Rap guanine nucleotide exchange factor 4 (Homo sapiens) (UniProt Q8WZA2)", "sequence (Q8WZA2 whole entry, looked up)": "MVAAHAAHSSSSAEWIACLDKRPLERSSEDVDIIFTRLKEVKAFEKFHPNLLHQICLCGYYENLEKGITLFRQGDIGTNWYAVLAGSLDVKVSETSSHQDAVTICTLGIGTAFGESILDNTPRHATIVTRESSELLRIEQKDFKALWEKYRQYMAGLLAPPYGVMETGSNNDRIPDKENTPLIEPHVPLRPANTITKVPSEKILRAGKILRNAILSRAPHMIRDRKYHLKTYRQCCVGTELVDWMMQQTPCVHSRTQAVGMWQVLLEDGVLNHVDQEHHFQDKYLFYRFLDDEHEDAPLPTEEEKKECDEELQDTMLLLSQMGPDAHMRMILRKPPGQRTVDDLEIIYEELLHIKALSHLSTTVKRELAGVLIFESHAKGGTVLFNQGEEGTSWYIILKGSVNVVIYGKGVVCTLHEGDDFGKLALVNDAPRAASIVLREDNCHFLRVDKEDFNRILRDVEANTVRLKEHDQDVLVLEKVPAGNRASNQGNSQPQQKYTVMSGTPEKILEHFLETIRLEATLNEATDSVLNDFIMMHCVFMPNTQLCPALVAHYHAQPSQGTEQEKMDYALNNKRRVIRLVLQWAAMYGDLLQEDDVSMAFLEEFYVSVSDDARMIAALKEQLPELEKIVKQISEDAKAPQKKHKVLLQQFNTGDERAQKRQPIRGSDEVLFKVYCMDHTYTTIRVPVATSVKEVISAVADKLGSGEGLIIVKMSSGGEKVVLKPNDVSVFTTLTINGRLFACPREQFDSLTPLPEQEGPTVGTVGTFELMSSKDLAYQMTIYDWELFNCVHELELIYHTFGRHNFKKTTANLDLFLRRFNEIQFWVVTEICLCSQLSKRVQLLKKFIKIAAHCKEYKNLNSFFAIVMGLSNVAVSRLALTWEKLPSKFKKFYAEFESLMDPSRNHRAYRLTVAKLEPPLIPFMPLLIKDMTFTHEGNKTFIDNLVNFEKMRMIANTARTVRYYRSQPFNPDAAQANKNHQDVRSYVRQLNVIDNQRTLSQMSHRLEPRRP", "test": "Confirmatory qHTS for agonist of cAMP-regulated guanine nucleotide exchange factor 4 (EPAC2) (AID 1645884);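 also: nucleotide exchange releases bodipy-GDP from Rap1 and this lowers its fluorescence; nearly all actives have a fitted effect of over 65% in size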", "settings": "EPAC2 GEF activity, Rap1B-BODIPY-GDP fluorescence; series mostly up to 154 µM; activation: at the top concentration"}
{"smiles": "CC1Sc2ccc(C(=O)OCc3ccccc3Cl)cc2NC1=O", "note": "(stereo not drawn)", "activation": "1.16%"}
{"smiles": "CC(C)N(C(=O)Nc1ccc2nsnc2c1)C(C)C", "activation": "2.55% [at 17.1 µM, percent relative to cAMP agonist control]"}
{"smiles": "CCOC(=O)[C@H](CCc1ccccc1)N[C@@H](C)C(=O)N1[C@@H](C(=O)O)C[C@@H]2CCC[C@@H]21", "activation": "14.7% [at 83.8 µM, percent relative to cAMP agonist control]"}
{"smiles": "Cc1ccc(S(=O)(=O)N2[C@@H](CO)CO[C@H]2CC(=O)c2ccc(F)cc2)cc1", "activation": "27.8%"}
{"smiles": "Cc1cc(C)cc(NC(=O)c2sc3nc(-c4ccccc4)cn3c2C)c1", "activation": "10.3% [at 83.8 µM, percent relative to cAMP agonist control]"}
{"smiles": "CN1CC(O)C2=CC(=O)C(=O)C=C21", "note": "(stereo not drawn)", "activation": "3.11%"}
{"smiles": "COC(=O)c1cc(Br)c(=O)n(CCC2=CCCCC2)c1", "activation": "0% [at 17.1 µM, percent relative to cAMP agonist control]"}
{"smiles": "O=c1c2ccccc2oc2ccc(Oc3ccccc3)cc12", "activation": "13.4%"}
{"smiles": "COC(=O)c1cn(C(=O)c2ccc(OC)cc2)c2ccccc12", "Potency": "31.6 µM (active)"}
{"smiles": "COc1ccc(CNC(=O)[C@@H]2CC=C[C@@H]3CCN(Cc4ccccc4)C(=O)[C@@H]32)cc1", "activation": "-0.325%"}
{"smiles": "Cc1cc(C)c2nccc(/C=C/c3ccc(N(C)C)cc3)c2c1", "activation": "0.0784%"}
{"smiles": "O=C(Nc1ccc(Cl)cc1)N[C@@H]1CC[C@H](CCNS(=O)(=O)c2ccccc2F)O[C@@H]1CO", "activation": "5%"}
{"smiles": "COc1ccccc1NC(=O)Nc1nc(CC(=O)Nc2ccc(N(C)C)cc2)cs1", "activation": "15.9% [at 17.1 µM, percent relative to cAMP agonist control]"}
{"smiles": "CCOC(=O)C1CCCN(c2cc(=O)n(C3CCCCC3)c(=O)[nH]2)C1", "note": "(stereo not drawn)", "activation": "2.95%"}
{"smiles": "O=C(COC(=O)/C=C/c1cccc(C(F)(F)F)c1)NC(=O)NC1CCCC1", "activation": "4.78% [at 17.1 µM, percent relative to cAMP agonist control]"}
{"smiles": "O=C(O)c1cc(-c2ccc(-c3c(-c4ccc5c(c4)OCO5)noc3-c3ccsc3)cc2)nc2ccccc12", "activation": "4.2%"}
{"smiles": "COc1ccccc1N1CCN(c2ccc3c(c2)S(=O)(=O)c2cccc(C(=O)NCC4CC4)c2C3=O)CC1", "activation": "-1.02%"}
{"smiles": "CCOC(=O)N1CCC(N2CCOc3ccc(CN4CCC(O)(c5cccnc5)CC4)cc3C2)CC1", "activation": "0.166%"}
{"smiles": "Cn1c(O)c(N=NC(=O)c2ccccc2O)c2ccccc21", "activation": "13.8%"}
{"smiles": "COc1ccc(OC)c2c(/C=C/c3c(C)[nH]c4ccccc34)ccnc12", "activation": "-1.64%"}
{"smiles": "COc1ccc(C2CN=NC23CCc2ccccc2C3=O)cc1", "note": "(stereo not drawn)", "activation": "12.3%"}
{"smiles": "COc1ccc(CCn2c(=N)c(S(=O)(=O)c3ccc(C)cc3)cc3c(=O)n4ccccc4nc32)cc1", "activation": "-30.1% [at 17.1 µM, percent relative to cAMP agonist control]"}
{"smiles": "C/C=C(\\C)C(=O)OC1C(OC(=O)C2(C)OC2C)c2cc3ccc(=O)oc3cc2OC1(C)C", "note": "(stereo not drawn)", "activation": "3.49%"}
{"smiles": "COc1cc(CCN(C(=O)c2cccc(S(C)(=O)=O)c2)C(CCc2ccccc2)c2nc3ccccc3[nH]2)cc(OC)c1", "note": "(stereo not drawn)", "activation": "8.58%"}
{"smiles": "CC/C(=C/c1ccccc1OC)c1cc(-c2ccccc2)cc2oc3ccccc3c12", "activation": "2.47%"}
{"smiles": "CCc1ccccc1NC(=O)c1oc(=O)c2ccccc2c1-c1ccccc1", "activation": "8.7% [at 83.8 µM, percent relative to cAMP agonist control]"}
{"smiles": "O=C1[C@H](Cc2ccccc2)NCCCC[C@H](c2ccco2)N1Cc1ccccc1", "activation": "12.3%"}
{"smiles": "CCc1ccc([C@@H]2CC=C(C(=O)O)[C@H](c3ccc(Br)cc3)N2S(=O)(=O)c2ccc(C)cc2)cc1", "activation": "-5.28% [at 17.1 µM, percent relative to cAMP agonist control]"}
{"smiles": "Cc1[nH]c2ccccc2c1/C=C/c1ccnc2ccccc12", "activation": "1.84%"}
{"smiles": "CCCCN(C(=O)CSc1n[nH]c(-c2ccc(C)cc2)n1)c1c(N)n(CCCC)c(=O)[nH]c1=O", "activation": "14.8%"}
{"smiles": "COc1ccc(-c2nc3cc(C)ccc3cc2CN(C(=O)c2cccs2)C2CC2)cc1OC", "activation": "8.75%"}
{"smiles": "Cc1cccc(NC(=O)CC2Nc3cccc4cccc(c34)NC2=O)c1", "note": "(stereo not drawn)", "activation": "-15.4% [at 83.8 µM, percent relative to cAMP agonist control]"}
{"smiles": "Cc1nc2ccccc2c(=O)n1/N=C/c1ccccc1O", "activation": "1.94% [at 17.1 µM, percent relative to cAMP agonist control]"}
{"smiles": "COc1cccc(-c2nc3cc(SC)ccc3cc2CN(C(=O)c2sccc2C)C2CC2)c1", "activation": "2.97%"}
{"smiles": "Cc1ccc(S(=O)(=O)N2[C@@H](c3cccc(Cl)c3)C(C(=O)O)=CC[C@H]2c2ccc(C(C)C)cc2)cc1", "activation": "-27.5%"}
{"smiles": "C=CCn1c(N)c(S(=O)(=O)c2cccs2)c2nc3ccccc3nc21", "activation": "0%"}
{"smiles": "CN(CC(=O)O)c1ccc(/C=C/c2ccnc3ccccc23)cc1", "activation": "12.5%"}
{"smiles": "COc1cccc(-c2nc3cc(SC)ccc3cc2CN(C(=O)c2csc(C)n2)C2CC2)c1", "activation": "3.32%"}
{"smiles": "COC(=O)c1cc(CNC(=O)c2ccccn2)cc(NC(=O)c2ccccc2OC)c1", "activation": "5.01%"}
{"molecular_target": "Rap guanine nucleotide exchange factor 4 (Homo sapiens) (UniProt Q8WZA2)", "test": "Confirmatory qHTS for antagonist of cAMP-regulated guanine nucleotide exchange factor 4 (EPAC2) (AID 1645885); also: nearly all actives have a fitted effect of over 25% in size", "settings": "EPAC2 Rap1B-BODIPY-GDP exchange fluorescence, biochemical; series mostly up to 12.7 µM; activity change, negative = inhibition: at the top concentration"}
{"smiles": "CC1Sc2ccc(C(=O)OCc3ccccc3Cl)cc2NC1=O", "note": "(stereo not drawn)", "activity change, negative = inhibition": "-19.5% [at 114 µM]"}
{"smiles": "CC(C)N(C(=O)Nc1ccc2nsnc2c1)C(C)C", "activity change, negative = inhibition": "-13.2%"}
{"smiles": "CCOC(=O)[C@H](CCc1ccccc1)N[C@@H](C)C(=O)N1[C@@H](C(=O)O)C[C@@H]2CCC[C@@H]21", "activity change, negative = inhibition": "5.38% [at 62.5 µM]"}
{"smiles": "Cc1ccc(S(=O)(=O)N2[C@@H](CO)CO[C@H]2CC(=O)c2ccc(F)cc2)cc1", "activity change, negative = inhibition": "-11.5% [at 114 µM]"}
{"smiles": "COC(=O)c1cn(C(=O)c2ccc(OC)cc2)c2ccccc12", "activity change, negative = inhibition": "2.2% [at 114 µM]"}
{"smiles": "COc1ccc(CNC(=O)[C@@H]2CC=C[C@@H]3CCN(Cc4ccccc4)C(=O)[C@@H]32)cc1", "activity change, negative = inhibition": "-11.9% [at 114 µM]"}
{"smiles": "O=C(Nc1ccc(Cl)cc1)N[C@@H]1CC[C@H](CCNS(=O)(=O)c2ccccc2F)O[C@@H]1CO", "activity change, negative = inhibition": "-18.5% [at 114 µM]"}
{"smiles": "COc1ccccc1NC(=O)Nc1nc(CC(=O)Nc2ccc(N(C)C)cc2)cs1", "activity change, negative = inhibition": "4.39%"}
{"smiles": "CCOC(=O)C1CCCN(c2cc(=O)n(C3CCCCC3)c(=O)[nH]2)C1", "note": "(stereo not drawn)", "activity change, negative = inhibition": "-8.73% [at 114 µM]"}
{"smiles": "O=C(COC(=O)/C=C/c1cccc(C(F)(F)F)c1)NC(=O)NC1CCCC1", "activity change, negative = inhibition": "-6.62%"}
{"smiles": "O=C(O)c1cc(-c2ccc(-c3c(-c4ccc5c(c4)OCO5)noc3-c3ccsc3)cc2)nc2ccccc12", "Potency": "37.9 µM (active)"}
{"smiles": "COc1ccccc1N1CCN(c2ccc3c(c2)S(=O)(=O)c2cccc(C(=O)NCC4CC4)c2C3=O)CC1", "activity change, negative = inhibition": "-18.4% [at 114 µM]"}
{"smiles": "CCOC(=O)N1CCC(N2CCOc3ccc(CN4CCC(O)(c5cccnc5)CC4)cc3C2)CC1", "activity change, negative = inhibition": "-7.47% [at 114 µM]"}
{"smiles": "Cn1c(O)c(N=NC(=O)c2ccccc2O)c2ccccc21", "activity change, negative = inhibition": "-22.6% [at 114 µM]"}
{"smiles": "COc1ccc(OC)c2c(/C=C/c3c(C)[nH]c4ccccc34)ccnc12", "activity change, negative = inhibition": "-11.2% [at 114 µM]"}
{"smiles": "COc1ccc(CCn2c(=N)c(S(=O)(=O)c3ccc(C)cc3)cc3c(=O)n4ccccc4nc32)cc1", "activity change, negative = inhibition": "-26.5%"}
{"smiles": "COc1cc(CCN(C(=O)c2cccc(S(C)(=O)=O)c2)C(CCc2ccccc2)c2nc3ccccc3[nH]2)cc(OC)c1", "note": "(stereo not drawn)", "activity change, negative = inhibition": "-19.4% [at 114 µM]"}
{"smiles": "CC/C(=C/c1ccccc1OC)c1cc(-c2ccccc2)cc2oc3ccccc3c12", "activity change, negative = inhibition": "-23.3% [at 114 µM]"}
{"smiles": "CCc1ccccc1NC(=O)c1oc(=O)c2ccccc2c1-c1ccccc1", "activity change, negative = inhibition": "14.4%"}
{"smiles": "O=C1[C@H](Cc2ccccc2)NCCCC[C@H](c2ccco2)N1Cc1ccccc1", "activity change, negative = inhibition": "-32.2% [at 114 µM]"}
{"smiles": "Cc1[nH]c2ccccc2c1/C=C/c1ccnc2ccccc12", "activity change, negative = inhibition": "-12.2% [at 114 µM]"}
{"smiles": "CCCCN(C(=O)CSc1n[nH]c(-c2ccc(C)cc2)n1)c1c(N)n(CCCC)c(=O)[nH]c1=O", "activity change, negative = inhibition": "-10.1% [at 114 µM]"}
{"smiles": "COc1ccc(-c2nc3cc(C)ccc3cc2CN(C(=O)c2cccs2)C2CC2)cc1OC", "Potency": "49.4 µM (active)"}
{"smiles": "Cc1cccc(NC(=O)CC2Nc3cccc4cccc(c34)NC2=O)c1", "note": "(stereo not drawn)", "activity change, negative = inhibition": "-6.89%"}
{"smiles": "Cc1nc2ccccc2c(=O)n1/N=C/c1ccccc1O", "activity change, negative = inhibition": "4.73%"}
{"smiles": "COc1cccc(-c2nc3cc(SC)ccc3cc2CN(C(=O)c2sccc2C)C2CC2)c1", "Potency": "31.2 µM (active)"}
{"smiles": "CN(CC(=O)O)c1ccc(/C=C/c2ccnc3ccccc23)cc1", "Potency": "55.5 µM (active)"}
{"smiles": "COc1cccc(-c2nc3cc(SC)ccc3cc2CN(C(=O)c2csc(C)n2)C2CC2)c1", "Potency": "11.1 µM (active)"}
{"smiles": "COC(=O)c1cc(CNC(=O)c2ccccn2)cc(NC(=O)c2ccccc2OC)c1", "activity change, negative = inhibition": "-18% [at 114 µM]"}
